Only some compounds are listed: those with a hit (about 4% of all), similar ones and a draw of the others.
TRHR agonist: qHTS for Small Molecule Agonists and Allosteric Enhancers of Human TRH Receptor: Primary Screen for Agonists | Thyrotropin-releasing hormone receptor (Homo sapiens), P34981 | TRHR cells, calcium flux fluo-8, FDSS agonist mode | activation, % at 2 µM | 0.18% of 360,000 active | AID 493084, 2011; note: 0% is about no effect
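Fluo-8-loaded TRHR cells; 10 s baseline, compound added, kinetic Ca2+ fluorescence read 1/s, agonist mode.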
D1 PAM: Potentiators of Human D1 Dopamine Receptor: qHTS. AID 504651, 2011. potentiation, % at 10 µM. 0.036% of 360,000 active. HEK293 TREx D1 cells, calcium flux, dopamine EC20 potentiation; in the data active = potentiation above about 30%; note: 0% is about no effect
Target sequence (P21728 whole entry, looked up): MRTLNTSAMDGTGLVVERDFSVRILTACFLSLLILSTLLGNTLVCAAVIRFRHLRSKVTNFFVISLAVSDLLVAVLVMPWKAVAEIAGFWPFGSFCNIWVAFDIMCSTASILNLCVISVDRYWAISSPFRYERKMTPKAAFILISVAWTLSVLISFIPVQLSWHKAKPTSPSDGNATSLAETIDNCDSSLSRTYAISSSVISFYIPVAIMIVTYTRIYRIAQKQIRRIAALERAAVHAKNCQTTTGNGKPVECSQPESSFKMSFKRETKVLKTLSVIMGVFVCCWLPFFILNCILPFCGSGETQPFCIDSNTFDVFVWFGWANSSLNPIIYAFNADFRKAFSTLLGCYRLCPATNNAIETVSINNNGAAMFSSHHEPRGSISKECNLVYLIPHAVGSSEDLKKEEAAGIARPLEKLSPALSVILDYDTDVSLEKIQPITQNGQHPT
D1 antag: Antagonist of Human D 1 Dopamine Receptor: qHTS | D(1A) dopamine receptor (Homo sapiens), P21728 | HEK293 TREx D1 cells, calcium flux, dopamine EC80; active compounds read low | activity change, negative = inhibition, % at 10 µM | 3.2% of 360,000 active; in the data active = activity change below about -30%; note: % is set by controls: 0 for no effect and ±100 for the full control effect
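Tetracycline-induced HEK293 T-REx cells with force-coupled D1 receptor were loaded with a no-wash calcium dye. Compound was added after a 10 s baseline and read kinetically for 180 s; EC80 dopamine was then added and calcium flux followed another 180 s.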
TRHR PAM: qHTS for Small Molecule Agonists and Allosteric Enhancers of Human TRH Receptor: Primary Screen for Enhancers; TRHR cells, fluo-8 calcium fluorescence, EC20 TRH enhancement; enhancement, % at 2 µM; 0.66% of 360,000 active; AID 493056, 2011; in the data active = enhancement above about 30%; note: 0% is about no effect
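TRHR-expressing cells loaded with fluo-8 calcium dye were read kinetically (ex 480/em 530) during compound addition, then stimulated with an EC20 of TRH (10 nM final). Enhancement of the Gq-mediated intracellular calcium response was scored.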
D1 ag: Allosteric Agonists of the Human D1 Dopamine Receptor: qHTS. D(1A) dopamine receptor (Homo sapiens), P21728. HEK293 T-REx D1 cells, calcium flux, agonist mode. activation, % at 2 µM. 1% of 360,000 active; note: 0% is about no effect
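Inducible HEK293 T-REx D1 cells, force-coupled to calcium signalling, were plated at 4000 cells/well with tetracycline and held overnight at 30 C. After no-wash calcium dye loading, compound-evoked calcium rise over 180 s flagged agonists.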
Glioma ERSR ind: qHTS for Inducers of the Endoplasmic Reticulum Stress Response (ERSR) in Human Glioma: qHTS; U87-MG GRP78 promoter luciferase reporter, 16 h; Potency, µM, inactives show at the highest dose activation, hits mostly activators; 0.02% of 420,000 active; AID 602332, 2012; active = well fitted activation curve with a large enough effect; note: potency is the fitted concentration of half-maximal effect; series mostly up to about 76 µM; % of control where 0% means no effect; nearly all actives have a fitted effect of over 35% in size
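Stably transfected U87-MG glioma cells carrying a GRP78-based luciferase sensor; 16 h compound incubation. Luminescence end-point read 10 min after Bright-Glo addition at room temperature.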
The depositor's hits bear a star; x = no result given; ! = repeats disagree. Cut-off read from the data, not from the text of the source, unless noted: active = activation above about 30%; inactive = the rest.

SMILES	TRHR agonist	D1 PAM	D1 antag	TRHR PAM	D1 ag	Glioma ERSR ind
CCc1ccc(Sc2cc(C(=O)NCCCN3CCCC(C)C3)c3ccccc3n2)cc1 (stereo unspecified)	0.7	0.5	-22.0	2.4	35.7*	-3.8%
CCN(Cc1ccccc1)c1ccc(/C=C(\C#N)c2ccccn2)cc1	5.0	10.3	11.5	6.4	31.4*	4.7%
COc1cccc(C(=O)NC2CC3CCC(C2)N3Cc2ccccc2)c1 (stereo unspecified)	0.2	0.1	-49.0*	-3.1	7.4	-2.7%
O=S1(=O)C=C(SCc2ccc(F)cc2)Nc2ccccc21	-0.2	1.6	3.7	5.4	3.9	-3.0%
CC(=O)c1ccc(NC(=O)C2(c3ccccc3)CC2(Cl)Cl)cc1 (stereo unspecified)	5.6	0.5	4.7	1.9	37.6*	-0.4%
CC(C)c1ccc(NC(=O)C(Cc2ccccc2)NS(=O)(=O)c2ccc3c(c2)oc(=O)n3C)cc1 (stereo unspecified)	0.9	-6.8	-37.2*	-4.0	4.6	-4.6%
CCOC(=O)C1(CCc2ccccc2)CCN(C(=O)CN2C(=O)CSC2=O)CC1	-0.5	2.4	-13.5	-1.0	47.7*	1.1%
Cc1ccc(-n2nnnc2SCC(=O)Nc2sccc2C#N)cc1	-0.3	-5.0	-65.7*	-1.3	11.2	-2.8%
CCN(C(=O)COC(=O)CSc1ccc(F)cc1)c1c(N)n(Cc2ccccc2)c(=O)[nH]c1=O	-0.4	1.3	18.4	3.5	-0.1	-3.2%
Cc1ccc(-c2nnn(CC(=O)N(Cc3cccs3)C(C(=O)NCC3CCCO3)c3ccco3)n2)o1 (stereo unspecified)	-0.7	-9.2	-48.4*	-1.8	14.3	-1.3%
CN(Cc1ccccc1)c1nccn2ccnc12	x	x	x	x	x	-0.9%
COc1ccc(CN2CCCC(n3cc(C(=O)N4CCCCC4)nn3)C2)c(OC)c1C (stereo unspecified)	x	x	x	x	x	-4.2%
COc1ccccc1-c1nn2c(=O)cc(CN3CCN(C(=O)Nc4ccc(C)cc4Cl)CC3)nc2s1	-0.4	1.5	-1.8	8.3	3.4	-1.4%
Cc1ccc(O)c(CP(=O)(c2ccccc2)c2ccccc2)c1	0.5	-3.6	-15.9	1.5	7.1	-3.4%
Cc1ccc(Nc2nc(Nc3ccc(Cl)cc3)nc(N3CCOCC3)n2)cc1	x	x	x	x	x	-3.6%
CN(C)S(=O)(=O)c1ccc(C(=O)OCC(=O)Nc2cccnc2Cl)cc1	0.6	2.8	-33.2*	-5.3	7.9	-2.7%
CCNCc1cc(Cl)c(OCc2ccccc2)c(OCC)c1	0.7	-6.0	-0.2	-4.3	54.6*	-2.7%
CC(=O)Oc1ccc2c(c1)C(=O)CCCCCC(=O)O2	x	x	x	x	x	-6.7%
Cc1nc2ccc([N+](=O)[O-])cc2c(=O)n1Cc1cccc(F)c1	-0.8	-5.8	1.9	-17.8	3.9	-5.2%
CCOc1cc(CNC(=O)C(NS(=O)(=O)c2cccs2)C(C)C)cc(OCC)c1OCC (stereo unspecified)	0.0	0.8	0.7	1.0	-1.2	0.9%
O=C(Nc1ccccc1C(=O)Nc1nnc(C(F)(F)F)s1)c1ccccc1	2.3	-5.0	-38.8*	-3.7	26.2	-4.6%
CCN1CCN(C(=O)c2cnn(-c3cccc(Cl)c3)c2C2CCN(C(=O)OC(C)(C)C)CC2)CC1	1.8	-3.5	2.7	37.3*	3.2	-3.9%
CCOc1cc(CNCCc2ccc(S(N)(=O)=O)cc2)ccc1OCc1ccccc1	3.9	-8.1	-45.2*	10.8	34.8*	-1.4%
COC(=O)COc1ccc2c(c1)O/C(=C\c1ccco1)C2=O	-0.4	6.5	-1.1	-2.6	3.2	1.7%
CCOc1ccccc1OCCN1CCCC1	0.3	-1.1	-33.6*	-7.7	5.8	-3.2%
SMILES	TRHR agonist	D1 PAM	D1 antag	TRHR PAM	D1 ag	Glioma ERSR ind
CCC1(c2ccc(F)cc2)NC(=O)N(CC(=O)N2CCc3ccccc32)C1=O (stereo unspecified)	4.7	x	-14.5	-2.6	58.0*	8.2%
Cc1ccccc1OCC(O)CN1CCN(CC(O)COc2ccccc2C)CC1 (stereo unspecified)	-0.1	-12.0	2.7	-2.0	53.5*	-3.0%
COc1ccc(NC(=O)c2cnn(-c3ccc(C)cc3)c2-n2cccc2)cc1Cl	0.8	-4.5	-31.0*	-1.6	4.5	-4.6%
Cc1ccc(C)c(-n2c(-c3ccc(Br)cc3)csc2=NC(=O)c2ccccc2F)c1	1.4	12.2	-42.0*	4.7	7.6	-7.7%
C=CCNC(=O)N1CCc2[nH]c3ccc(F)cc3c2C1	0.2	-2.5	-11.5	4.5	0.3	-4.4%
COc1cc2c(c(OC)c1OC)-c1c(cc(OC)c(OC)c1OC)CC(C)C(C)C2 (stereo unspecified)	x	x	x	x	x	-6.8%
COc1cccc(NC(=S)N2CCC(Cc3ccccc3)CC2)c1	0.2	-3.0	-36.8*	0.0	0.8	-2.0%
CCCCNC(=O)c1ccc2nc(-c3cccs3)c(-c3cccs3)nc2c1	x	x	x	x	x	-2.7%
C=CCOC(=O)C(C#N)c1nc2ccccc2nc1N1CCN(Cc2ccc3c(c2)OCO3)CC1 (stereo unspecified)	2.1	-13.9	-32.4*	-0.3	12.0	-5.1%
COc1ccc2c(CC(=O)NNC(=O)c3ccc(C)cc3)coc2c1	x	x	x	x	x	-1.8%
CCOc1ccc(S(=O)(=O)N(CCO)CCO)cc1-c1nc2c(C(C)(C)C)nn(C)c2c(=O)[nH]1	0.1	30.4*	-1.3	4.3	0.9	1.6%
COc1ccc(C(=O)NC2CC3CCCC(C2)N3Cc2ccccc2)c(OC)c1 (stereo unspecified)	0.0	-4.7	-13.5	-5.7	2.1	-3.0%
CC(NC(=O)c1ccco1)c1nnc2n1CCN(Cc1ccc(N(C)C)cc1)CC2 (stereo unspecified)	x	x	x	x	x	-1.0%
COc1cccc(N/C(N)=N/c2nc(C)cc(=O)[nH]2)c1	1.0	4.4	-5.5	-7.6	-2.1	-2.0%
Cc1ccccc1Nc1nnc(SCc2cc([N+](=O)[O-])cc3c2OCOC3)s1	-0.4	-0.7	-1.2	-10.3	2.1	-7.1%

Assay outcomes as filed in PubChem.
